AMA1-RON2 inh – qHTS for Inhibitors of AMA1-RON; Towards Development of Antimalarial Drug Lead: Primary Screen; Plasmodium falciparum AMA1 (3D7) - RON2 peptide interaction; AlphaScreen AMA1-biotinylated RON2 peptide binding; Potency, µM (doses to about 58.2 µM), inactives show top-dose activity change, negative = inhibition, most hits filed as inhibitors; 0.2% of 360,000 active; AID 720542, 2013;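 also: potency is read from the fitted curve at half-maximal effect; 0% = vehicle wells and -100% = peptide control; nearly all actives have a fitted effect of over 45% in size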
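AMA1 (3D7) with his tag at 25 nM final met compounds first, then biotinylated RON2 peptide at 25 nM; detection used donor plus acceptor beads, 10 µg/mL apiece, read by AlphaScreen after 30 min at room temperature.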
Pf growth 48h – Primary qHTS for delayed death inhibitors of the malarial parasite plastid, 48 hour incubation. 5.9% of 310,000 active. AID 504832, 2011. Potency, µM (series often up to 28.7 µM), for the others: top-dose activity change, negative = inhibition, hits mostly inhibitors. P. falciparum luciferase growth in erythrocytes, 48 h; also: potency is read from the fitted curve at half-maximal effect; % is scaled to controls: 0 for no effect and ±100 for the full control effect
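Cell-based growth assay: transgenic P. falciparum expressing firefly luciferase, cultured in red cells within RPMI 1640 containing 0.5% w/v Albumax, 24 mM bicarbonate and gentamycin. A drop in luciferase activity indicates inhibition.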
SARS PLpro yeast – qHTS of Yeast-based Assay for SARS-CoV PLP. S. cerevisiae expressing SARS-CoV PLpro, growth rescue. Potency, µM (highest dose often 32.9 µM), without a hit: at the top dose activity, positive = growth rescue, most hits filed as activators. 0.19% of 330,000 active. AID 485353, 2010; calls by dose curve; also: potency is read from the fitted curve at half-maximal effect; 0% is about no effect; nearly all actives have a fitted effect of over 55% in size
CHX counter – Cycloheximide Counterscreen for Small Molecule Inhibitors of Shiga Toxin; max response, %; cell reporter, cycloheximide protein synthesis inhibition counterscreen; 12% of 300,000 active; AID 2314, 2010; in the data active = max response mostly above about 13%, no sharp cut-off; inactive = mostly below about 14%; also: read at 38.3 µM for the half of the compounds with a filed dose; 0% is about no effect
Shiga toxin inh – A qHTS for Small Molecule Inhibitors of Shiga Toxin. AID 2315, 2010. inhibition, % at 38.7 µM. Vero cells, Shiga toxin protein synthesis inhibition reporter. 9.2% of 290,000 active; in the data active = inhibition mostly above about 28%, no sharp cut-off; inactive = mostly below about 43%; also: 0% is about no effect
Pf growth 96h – Primary qHTS for delayed death inhibitors of the malarial parasite plastid, 96 hour incubation. P. falciparum luciferase reporter growth, 96 h. 6.9% of 320,000 active. Potency, µM (doses to about 28.7 µM), inactives show top-dose activity change, negative = inhibition, hits mostly inhibitors; also: potency is read from the fitted curve at half-maximal effect; % is scaled to controls: 0 for no effect and ±100 for the full control effect
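Plates of compound plus infected erythrocytes (2% hematocrit, 0.05% parasitemia final) incubate 96 hours, 37 C, 5% CO2. Detection reagent added; reduced luminescence from the parasites' luciferase reporter flags inhibition.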
An asterisk follows results filed as active; ? = inconclusive; · = no result shown; [ ] = remark or other dose. The list is not random: actives were taken first. Their share in the collection is about 19%. Unless noted, calls follow the shape of the dose curve; as a rule, active = well fitted curve in the direction sought with a large enough effect; inconclusive = small, poorly fitted or top-dose-only effect, or another doubt; inactive = no such curve, though single readings can be large; an effect the other way counts as inactive or inconclusive.

SMILES | AMA1-RON2 inh | Pf growth 48h | SARS PLpro yeast | CHX counter | Shiga toxin inh | Pf growth 96h
Cc1nc(C(F)(F)F)ccc1C(=O)N1CCC1(C)C(=O)NS(C)(=O)=O (centres undefined) | -4% | · | · | · | · | ·
CCc1sc(C(=O)Nc2ccc3c(c2)OCO3)cc1C | 11% | · | -9% | · | · | ·
N#C/C(=C/c1ccco1)C(N)=S | 8% | ? | -1% | -1 | 3 | ?
CCn1c(SCC(=O)N2CC(C)OC(C)C2)nc2c([nH]c3ccccc32)c1=O (centres undefined) | -9% | 6.6µM* | 1% | 7 | 3 | ?
Cc1ccsc1C(=O)N1CCC1(C)C(=O)NS(=O)(=O)c1ccc(C#N)cc1 (centres undefined) | 6% | · | · | · | · | ·
CC(=O)Nc1ccc(S(=O)(=O)c2c(N)n(CCN3CCOCC3)c3nc4ccccc4nc23)cc1 | -4% | ? | 2% | -1 | 24 | 0%
CNC(C)C#Cc1ccc2oc3cccc(OC)c3c(=O)c2c1 (centres undefined) | -1% | 22% | -5% | 36* | 45* | 89%
Cc1ccc(S(=O)(=O)Nc2cccc(Cl)c2)cc1NC(=O)C1CC1 | -5%[11.6 µM] | · | 5% | · | · | ·
COC(=O)[C@@]12C[C@@H](CC(=O)NCCCN3CCCC3=O)C(=O)N(Cc3ccco3)C1=CCC(C)(C)C2 | -3% | · | · | · | · | ·
CSc1nnc(Nc2ccccc2C)s1 | -3% | · | -9% | 16* | 12 | 9.3µM*
Cc1cccnc1NC(=O)c1ccc(S(=O)(=O)NCc2ccco2)cc1 | -4% | 22% | 23% | · | · | 31%
CSCCC(NC(=O)c1ccc([N+](=O)[O-])cc1Cl)C(=O)OCC(=O)C12CC3CC(CC(C3)C1)C2 (centres undefined) | ? | -4% | -4% | 1 | 3 | -1%
CC(C)(C)NC(=O)NC(=O)CSc1ccc(S(=O)(=O)N2CCCCC2)cn1 | -4% | ? | 1% | · | · | ?
CSc1ccccc1C(=O)C1CCCN(C(=O)c2ccc(N3CCOCC3)cc2)C1 (centres undefined) | 10% | -14% | 1% | 17* | 34* | 10µM*
COc1ccc(C2/C=C\CN(S(=O)(=O)c3ccc4ccccc4c3)CC(=O)N2Cc2ccc(F)cc2)cc1 (centres undefined) | 5% | 13µM* | 2% | 14 | -2 | ?
CCN(CC)c1ccc(/C=N\N2CCN(Cc3ccc(C)cc3)CC2)cc1 | 8.9µM* | 14% | -1% | -2 | 10 | 23%
CCN(CC(=O)Nc1c(F)cccc1F)C(=O)c1ccc(N2C(=O)c3ccccc3C2=O)cc1 | 5% | 15% | -3% | · | · | 3%
Cc1nc2cc(C)c(C)cc2s1 | -19% | 0% | 0% | 22* | 18 | ?
c1ccc2cc(C3N4CCCN34)ccc2c1 (centres undefined) | -2% | 41% | 1% | 24* | 24 | 11%
O=C(N/N=C/c1ccc[nH]1)c1c[nH]c2ccccc12 | 67% | -15% | 1% | 52* | 111* | -27%
COC(=O)Cc1[nH]n(-c2ccccc2)c(=O)c1C(C)=Nc1ccccc1 | -21% | 39% | -1% | 5 | 15 | 10%
CCCCC(=O)N1CCCC(c2nc(-c3cccc(OC)c3)no2)C1 (centres undefined) | 0% | 33% | 0% | 41* | 83* | ?
COc1cc(C(=O)Nc2cc3c(cc2N2CCCCC2)n(C)c(=O)n3C)cc(OC)c1OC | -4% | ? | 4% | 8 | -2 | ?
CCCCCNc1nc(-c2ccccc2)cs1 | · | -6% | 7% | 42* | 80* | ·
COC(=O)CCCCCCCCCC[N+]1(C)CCCCC1 | 10%[11.6 µM] | 3.7µM* | -19% | -3 | -2 | 52%
SMILES | AMA1-RON2 inh | Pf growth 48h | SARS PLpro yeast | CHX counter | Shiga toxin inh | Pf growth 96h
Oc1ccc2c3c1O[C@H]1[C@@H](O)CC[C@@]4(O)C(C2)N(CC2CCC2)CCC314 (some centres undefined) | · | ? | · | · | · | 3.4µM*
C=CCn1c(=NC(=O)c2ccccc2[N+](=O)[O-])sc2cc(S(C)(=O)=O)ccc21 | -3% | ? | 12% | -1 | 10 | 9.3µM*
Cc1cccc(NC(=O)Cc2c(F)cccc2Cl)n1 | -4% | 89% | -4% | 28* | 112* | ?
O=C(CSc1nc2ccccc2o1)NCc1ccc2c(c1)OCO2 | 12% | 75% | -10% | 15* | 27* | -14%
CC(C)C[C@H](NC(=O)c1[nH]cnc1C(=O)N[C@@H](Cc1ccccc1)C(=O)OCc1ccccc1)C(=O)OCc1ccccc1 | 160% | ? | 0% | 0 | 17 | ?
CCc1ccc2nc(SCC(=O)NCC3CCCO3)c(C#N)cc2c1 (centres undefined) | 6% | 26% | 1% | 4 | 7 | 42%
O=c1c2c(nc3nc(NCc4cccc5ccccc45)[nH]n13)CCC2 | -5% | 32% | 1% | -7 | -16 | 30%
COc1cccc(C(=O)Nn2cnnc2)c1OC | 0% | 8% | 3% | -4 | · | 2.1µM*
C/C(CC(=O)Nc1ccc2c(c1)OCO2)=N\NC(=O)OC(C)(C)C | 3% | 99% | 0% | 18 | -5 | 1%
CCCn1nnnc1SCC(=O)N1CCCc2ccccc21 | -10% | 78% | 3% | 48* | 108* | 72%
O=C(CNC(=O)c1ccccc1)c1ccccc1 | -3% | 106% | 2% | · | · | 202%
O=C1CCCN1c1cc(Cl)ccc1Cl | -1% | 28% | 20% | -1 | 2 | ?
CC(C)c1cccc(-c2csc(C(O)c3cccc(Cl)c3)n2)c1 (centres undefined) | 27% | · | · | · | · | ·
NNc1ccccc1C(F)(F)F | 17% | 60% | 1% | 28* | 63 | 42%
COC(=O)c1ccc(OCC(=O)c2ccc(C)c(C)c2)cc1 | -9%[2.32 µM] | 55% | 6% | 24* | 82* | 0%
CC(/C=C/c1ccccc1)=N\NC(=O)c1ccncc1 | 41% | -27% | 0% | -2 | -11 | 9%
c1cc(-c2nc3cc(Cc4ccc5oc(-c6ccncc6)nc5c4)ccc3o2)ccn1 | · | 6% | 0% | -3 | -5 | 12%
CCCCC(=O)Nc1cccc(-c2cn3ccsc3n2)c1 | 32% | 106% | -5% | 34* | 47* | ?
COc1ccc(Cc2nc(-c3ccc(Cl)cc3)no2)cc1 | -6% | 29% | -6% | 21* | 49* | 0%
